“And” between values parts separate entries of the source, which are not always exact repeats. Equal values may be shown once. The source holds several records for some structures; these can differ, active in one and inactive in another. The source made the active and inactive calls. How the source made its calls: active means hit-call score of the fitted dose curve at least 0.9, where 1 is the maximum; inactive means score below 0.9.
How the values were obtained:
[1] = read-out: Vascular endothelial growth factor receptor 2 (Homo sapiens) (UniProt P35968); assay: BSK_4H_VEGFRII: BioMAP Diversity Plus: 4H Assay for Vascular endothelial growth factor receptor 2 (VEGFR2) Biomarker Activity (AID 2283031); settings: primary human endothelial cells (HUVEC); actives raise or lower the signal;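 on AC50: cell-surface VEGFR2 protein level quantified by ELISA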
In short: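 Primary human umbilical vein endothelial cells (4H system), 24 h exposure; cell-surface VEGFR2 measured by ELISA. Bidirectional fitting versus DMSO; cytotoxicity checked in parallel by SRB total-protein staining.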

[2] = read-out: Human Leukocyte Antigen - DR isotype (HLADR), HLA-DRA (gene 3122); assay: BSK_BE3C_HLADR: BioMAP Diversity Plus: BE3C Assay for Human Leukocyte Antigen - DR isotype (HLADR) Biomarker Activity (AID 2283032); settings: primary human bronchial epithelial cells; actives raise or lower the signal
In short: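 Human primary bronchial epithelial cells (BE3C system) exposed to compound for 24 hours; cell-surface HLA-DR measured by ELISA, fitted bidirectionally relative to DMSO. Total protein by SRB in parallel cultures tracked cytotoxicity.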

[3] = read-out: Interferon-gamma inducible Protein 10 (IP10), CXCL10 (gene 3627); assay: BSK_BE3C_IP10: BioMAP Diversity Plus: BE3C Assay for Interferon-gamma inducible Protein 10 (IP10) Biomarker Activity (AID 2283034); settings: primary human bronchial epithelial cells; actives raise or lower the signal
In short: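 Primary human bronchial epithelial cells, with IP-10 measured by ELISA 24 hours after chemical dosing. Bidirectional fit against DMSO; cytotoxicity checked by SRB total protein staining in parallel cultures.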

[4] = read-out: Monokine induced gamma interferon (MIG), CXCL9 (gene 4283); assay: BSK_BE3C_MIG: BioMAP Diversity Plus: BE3C Assay for Monokine induced gamma interferon (MIG) Biomarker Activity (AID 2283035); settings: primary human bronchial epithelial cells; actives raise or lower the signal
In short: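 Primary human bronchial epithelial cells treated for 24 h; MIG levels measured by ELISA, fitted bidirectionally versus DMSO. Parallel SRB total-protein staining assessed cytotoxicity.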

[5] = read-out: Transforming growth factor beta 1 (TGFb1), TGFB1 (gene 7040); assay: BSK_BE3C_TGFb1: BioMAP Diversity Plus: BE3C Assay for Transforming growth factor beta 1 (TGFb1) Biomarker Activity (AID 2283036); settings: primary human bronchial epithelial cells; actives raise or lower the signal
In short: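 Primary human bronchial epithelial cells dosed with chemical; TGF-b1 measured by ELISA 24 h after dosing. Bidirectional curve fitting against DMSO negative control; SRB total-protein staining in parallel cultures gauged cytotoxicity.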

[6] = read-out: Plasminogen activator inhibitor-1 (PAI1), SERPINE1 (gene 5054); assay: BSK_BE3C_PAI1: BioMAP Diversity Plus: BE3C Assay for Plasminogen activator inhibitor-1 (PAI1) Biomarker Activity (AID 2283037); settings: primary human bronchial epithelial cells; actives raise or lower the signal
In short: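 Primary human bronchial epithelial cells (BE3C system) exposed 24 h; PAI-1 quantified by ELISA. Parallel sulforhodamine B staining of total protein flags cytotoxicity. Bidirectional fit versus DMSO.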

[7] = read-out: urokinase plasminogen activator (uPA), PLAU (gene 5328); assay: BSK_BE3C_uPA: BioMAP Diversity Plus: BE3C Assay for urokinase plasminogen activator (uPA) Biomarker Activity (AID 2283038); settings: primary human bronchial epithelial cells; actives raise or lower the signal
In short: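 Primary human bronchial epithelial cells, uPA measured by ELISA 24 h after dosing. Bidirectional change relative to DMSO; cytotoxicity checked in parallel cultures by sulforhodamine B total-protein staining.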

[8] = read-out: Urokinase-type plasminogen activator receptor (uPAR), PLAUR (gene 5329); assay: BSK_BE3C_uPAR: BioMAP Diversity Plus: BE3C Assay for Urokinase-type plasminogen activator receptor (uPAR) Biomarker Activity (AID 2283039); settings: primary human bronchial epithelial cells; actives raise or lower the signal
In short: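 Primary human bronchial epithelial cells dosed for 24 h; uPAR quantified by ELISA with bidirectional fitting against DMSO. Overt cytotoxicity assessed in parallel cultures by SRB total-protein staining (0.1% SRB, 560 nm).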

[9] = read-out: Interleukin-6 (IL6), IL6 (gene 3569); assay: BSK_CASM3C_IL6: BioMAP Diversity Plus: CASM3C Assay for Interleukin-6 (IL6) Biomarker Activity for (AID 2283040); settings: primary human coronary artery smooth muscle cells; actives raise or lower the signal
[10] = read-out: Interleukin-8 (IL8), CXCL8 (gene 3576); assay: BSK_CASM3C_IL8: BioMAP Diversity Plus: CASM3C Assay for Interleukin-8 (IL8) Biomarker Activity (AID 2283042); settings: primary human coronary artery smooth muscle cells; actives raise or lower the signal;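 further: IL-8 protein level quantified by ELISA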
[11] = read-out: Human Leukocyte Antigen - DR isotype (HLADR), HLA-DRA (gene 3122); assay: BSK_CASM3C_HLADR: BioMAP Diversity Plus: CASM3C Assay for Human Leukocyte Antigen - DR isotype (HLADR) Biomarker Activity (AID 2283043); settings: primary human coronary artery smooth muscle cells; actives raise or lower the signal;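 further: cell-surface HLA-DR protein level quantified by ELISA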
[12] = read-out: Macrophage colony-stimulating factor (MCSF), CSF1 (gene 1435); assay: BSK_CASM3C_MCSF: BioMAP Diversity Plus: CASM3C Assay for Macrophage colony-stimulating factor (MCSF) Biomarker Activity (AID 2283044); settings: primary human coronary artery smooth muscle cells; actives raise or lower the signal;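 further: M-CSF protein amount quantified by ELISA after 24 h exposure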
[13] = read-out: Low-density lipoprotein receptor (LDLR), LDLR (gene 3949); assay: BSK_CASM3C_LDLR: BioMAP Diversity Plus: CASM3C Assay for Low-density lipoprotein receptor (LDLR) Biomarker Activity (AID 2283045); settings: primary human coronary artery smooth muscle cells; actives raise or lower the signal;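 further: LDLR protein level on the cell surface quantified by ELISA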
[14] = read-out: Monocyte Chemoattractant Protein-1 (MCP1), CCL2 (gene 6347); assay: BSK_CASM3C_MCP1: BioMAP Diversity Plus: CASM3C Assay for Monocyte Chemoattractant Protein-1 (MCP1) Biomarker Activity (AID 2283046); settings: primary human coronary artery smooth muscle cells; actives raise or lower the signal;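 further: MCP-1 level quantified by ELISA 24 h after dosing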
[15] = BSK_CASM3C_Proliferation: Cell Proliferation Assessment in the BioMAP Diversity Plus: CASM3C Assay (AID 2283047); settings: primary human coronary artery smooth muscle cells;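 further: sulforhodamine B total protein stain as relative cell number at 560 nm; sub-confluent cells exposed 48 h before staining; fitted both ways against DMSO so gain or loss of cell number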
[16] = read-out: Monokine induced gamma interferon (MIG), CXCL9 (gene 4283); assay: BSK_CASM3C_MIG: BioMAP Diversity Plus: CASM3C Assay for Monokine induced gamma interferon (MIG) Biomarker Activity (AID 2283048); settings: primary human coronary artery smooth muscle cells; actives raise or lower the signal
[17] = read-out: serum amyloid A (SAA), SAA1 (gene 6288); assay: BSK_CASM3C_SAA: BioMAP Diversity Plus: CASM3C Assay for serum amyloid A (SAA) Biomarker Activity (AID 2283049); settings: primary human coronary artery smooth muscle cells; actives raise or lower the signal;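 further: SAA protein level quantified by ELISA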
[18] = BSK_CASM3C_SRB: Viability Assessment in the BioMAP Diversity Plus: CASM3C Assay (AID 2283050); settings: primary human coronary artery smooth muscle cells
[19] = read-out: Vascular cell adhesion molecule 1 (VCAM1), VCAM1 (gene 7412); assay: BSK_4H_VCAM1: BioMAP Diversity Plus: 4H Assay for Vascular cell adhesion molecule 1 (VCAM1) Biomarker Activity (AID 2283033); settings: primary human endothelial cells (HUVEC); actives raise or lower the signal
In short: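 Primary human umbilical vein endothelial cells, 4H stimulation system, treated for 24 h; cell-surface VCAM-1 quantified by ELISA. Bidirectional fitting against DMSO; cytotoxicity tracked by SRB total-protein staining in parallel cultures.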

[20] = read-out: Tissue plasminogen activator (tPA), PLAT (gene 5327); assay: BSK_BE3C_tPA: BioMAP Diversity Plus: BE3C Assay for Tissue plasminogen activator (tPA) Biomarker Activity (AID 2283041); settings: primary human bronchial epithelial cells; actives raise or lower the signal;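 further: tPA level quantified by ELISA one day after compound addition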
In short: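 Primary human bronchial epithelial cells in the BE3C system, exposed to compound for 24 h. tPA was quantified by ELISA; DMSO served as baseline, with gain or loss of signal fitted. Cytotoxicity checked in parallel cultures by SRB total-protein staining.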

Measured: AC50

C=C(C)C(N)=O
not listed: [19] | [20]
inactive: all other assays above

NC(=O)c1c(Cl)cccc1Cl
inactive: all assays above

CC(=O)OC(C)(C)C1CC=C(C)CC1 (stereo not given)
active: [1] 31.6 µM | [2] 35.4 µM | [3] 31.5 µM | [11] 31.5 µM | [12] 35.3 µM | [14] 32.6 µM | [15] 29.6 µM | [18] 28.6 µM
not listed: [19] | [20]
inactive: all other assays above

CC=CC(=O)C1=C(C)C=CCC1(C)C
not listed: [19] | [20]
inactive: all other assays above

COc1ccccc1NC(=O)CC(C)=O
not listed: [19] | [20]
inactive: all other assays above

CC(C)Cc1ccc(C(C)C(=O)O)cc1 (stereo not given)
active: [9] 5.55 µM | [15] 0.2 µM
not listed: [20]
inactive: all other assays above

COC(=O)c1ccc(C(=O)OC)cc1
not listed: [19] | [20]
inactive: all other assays above

C#C[C@]1(O)CC[C@H]2[C@@H]3CCc4cc(O)ccc4[C@H]3CC[C@@]21C
active: [13] 29.2 µM | [14] 2.14 µM | [15] 7.37 µM | [17] 0.935 µM
not listed: [20]
inactive: all other assays above

CCCCCCCCCCCCS
active: [2] 20 µM | [3] 20 µM | [11] 33.8 µM | [14] 3.97 µM | [15] 24.4 µM | [18] 28.5 µM
not listed: [19] | [20]
inactive: all other assays above

O=C1OC2(c3ccc(O)cc3Oc3cc(O)ccc32)c2ccccc21
not listed: [19] | [20]
inactive: all other assays above

OCC(F)(OC(F)(F)C(F)(OC(F)(F)C(F)(F)C(F)(F)F)C(F)(F)F)C(F)(F)F (stereo not given)
active: [2] 5.06 µM | [3] 4.78 µM
inactive: [1] | [2] | [3] | [4] | [6] | [7] | [8] | [9] | [10] | [11] | [12] | [13] | [14] | [15] | [16] | [17] | [18]

CCCCCCCCCC(=O)OCC
active: [19] 31.7 µM | [3] 20 µM | [5] 20 µM | [9] 31.8 µM | [10] 37 µM | [11] 32.5 µM | [12] 31.4 µM | [13] 36.4 µM | [14] 31.9 µM | [15] 20 µM | [16] 31.5 µM | [17] 31.8 µM | [18] 33 µM
inactive: [1] | [2] | [4] | [6] | [7] | [8]

C=C1CC/C=C(\C)CC[C@@H]2[C@@H]1CC2(C)C
active: [1] 29.1 µM | [3] 28.6 µM | [18] 33.2 µM
not listed: [19]
inactive: all other assays above

CCCCCCCC1CCCC1=O (stereo not given)
inactive: [1] | [4] | [8] | [10]
active: [2] 30.7 µM | [3] 33.5 µM | [5] 36.6 µM | [6] 36.6 µM | [7] 32.4 µM | [9] 31 µM | [11] 35.2 µM | [12] 31.9 µM | [13] 30.5 µM | [14] 34.3 µM | [15] 31.2 µM | [16] 31.8 µM | [17] 36.2 µM | [18] 36.6 µM

CC(C)(CO)CO
inactive: [1] | [2] | [3] | [4] | [6] | [7] | [8] | [9] | [10] | [11] | [12] | [13] | [14] | [15] | [16] | [17] | [18]
active: [3] 5.62 µM | [4] 8.35 µM

Nc1ccc(N)c([N+](=O)[O-])c1
active: [14] 7.95 µM
not listed: [20]
inactive: all other assays above

CCCCOCCOCCO
not listed: [19]
inactive: all other assays above

OCCN1CCOCC1
not listed: [19] | [20]
inactive: all other assays above

CC(=O)CCC=C(C)CCC=C(C)C
active: [15] 0.197 µM
not listed: [19] | [20]
inactive: all other assays above

CC/C(=C(\c1ccccc1)c1ccc(OCCN(C)C)cc1)c1ccccc1
inactive: [1]
active: [1] 4.71 µM | [2] 9.68 µM and 9.06 µM | [3] 10.3 µM and 9.01 µM | [4] 12.1 µM and 11.1 µM | [5] 9.23 µM and 20 µM | [6] 11.5 µM and 11.7 µM | [7] 9.63 µM and 7.45 µM | [8] 8.83 µM and 6.66 µM | [9] 27.3 µM and 32.2 µM | [10] 30.9 µM and 15.7 µM | [11] 28.8 µM and 9.17 µM | [12] 21 µM and 15.7 µM | [13] 31.8 µM and 34.2 µM | [14] 27.4 µM and 25.9 µM | [15] 12.7 µM and 6.94 µM | [16] 31.5 µM and 32 µM | [17] 28.1 µM and 11.7 µM | [18] 27.2 µM and 16.9 µM

CC(C)(C)c1cccc(O)c1
not listed: [19]
inactive: all other assays above

Source: PubChem BioAssay (EPA / NIEHS)
